Experiment [1] in a line: SK-BR-3 cell growth inhibitors, pilot screen, 24 h, human (AID 572;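 active = viability at or below 10% of carrier control in both of two separate runs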;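 also: compound exposure lasted between 18 and 24 h rather than exactly 24 h; 100% = carrier-treated control wells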). The conditions noted are these: SK-BR-3 viability, CellTiter-Glo luminescence, at 10 µM, stronger effect = lower value. In general terms: ATP-based viability assays read luminescence as a measure of living cells.
The nature of experiment [2]: HUVEC growth inhibition – cell-based, human, primary screen (AID 575;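 active = viability at or below 30% in both replicate assays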;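 also: 100% = median of untreated cell wells with 0.1% DMSO on each plate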). The conditions noted are these: HUVEC proliferation, CellTiter-Glo luminescence, 72 h; at 10 µM; stronger effect = lower value.
Experiment [3] can be described thus: growth inhibitors of H69AR lung tumor, primary screen, human, duplicate replicates (AID 580;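 active = viability at or under a set limit in both replicates, limit being median viability minus 3 SD, cut at about 48% in these data, passing the limit was not always enough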;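 also: 100% = mean luminescence of untreated wells and 0% = no signal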). The conditions noted are these: H69AR lung tumor cells viability, ATP luminescence, 72 h; at 10 µM; stronger effect = lower value.
Experiment [4] is described as follows: reversal of MRP1-mediated doxorubicin resistance, pilot screen, H69AR cells, doxorubicin co-treatment (AID 601;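 active = viability loss from added drug above about 55%, and viability with drug at most 40%, in both replicates, limit read from the data, passing the limit was not always enough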). As to conditions: CellTiter-Glo, 72 h, at 10 µM; for differential viability (reversal): stronger effect = higher value.
The nature of experiment [5]: 384-well plate pilot, post-Golgi transport modulator project, inhibition of yeast transport mutant growth (AID 636; in the data active = inhibition above about 31%). As to conditions: absorbance 615 nm, about 18 h, stronger effect = higher value.
Experiment [6] is described as follows: growth suppression of yeast trafficking mutant, preliminary HTS, modulators of trafficking downstream of Golgi apparatus project, 1536-format plate, OD 615 nm (AID 637). The conditions noted are these: yeast transport mutant growth, absorbance 615 nm, 18 h; stronger effect = higher value.
[7] abbreviates: H69AR cells + 2 uM doxorubicin, measured here: viability with 2 uM doxorubicin, stronger effect = lower value.
[8] abbreviates: H69AR cells, compound alone cytotoxicity.

Active and inactive are the calls of the source. Rule as the data show it, unless noted: active = inhibition above about 30%; inactive = the rest.

The term viability denotes a read-out of living cells in per cent, often relative to untreated cells. In general, inhibition refers to the drop in the measured response relative to a control, in per cent. For `Cc1ccccc1-n1nnc2c(=O)oc3ccccc3c21`, the viability was 99.5% (inactive) in experiment [1]; 64.9% (inactive) in experiment [2]; 85.8% (inactive) in experiment [3]; 84.5% in experiment [4] (setting [7]); 85.8% in experiment [4] (setting [8]). The differential viability (reversal) in experiment [4] (H69AR cells + 2 uM doxorubicin) is 1.29% (inactive). Besides, the values for the inhibition in experiment [5] and in experiment [6] were -4.47% (inactive) and 5.83% (inactive), respectively.
As for `COc1cc2c3c(c1)/C(=C1/SC(NC(C)=O)=NC1=O)C(=O)N3C(C)(C)C=C2C`, the viability is 91% (inactive) in experiment [1]; 54.8% (inactive) in experiment [2]; 72.2% (inactive) in experiment [3]; 80.2% in experiment [4] (setting [7]); 72.2% in experiment [4] (setting [8]). Besides, in experiment [4] (H69AR cells + 2 uM doxorubicin), the differential viability (reversal) is -7.9% (inactive). In addition, the figures for the inhibition in experiment [5] and in experiment [6] were -10% (inactive) and -1.77% (inactive), respectively.
Regarding `Nc1nc(-c2ccc(Br)s2)c(Br)s1`, the viability in experiment [1] is 100% (inactive); in experiment [2], 61.3% (inactive); in experiment [3] it was 94.3% (inactive); in experiment [4] (setting [7]), 84.5%; in experiment [4] (setting [8]), 94.3%. The differential viability (reversal) in experiment [4] (H69AR cells + 2 uM doxorubicin) was 9.83% (inactive). Also, the figures for the inhibition in experiment [5] and in experiment [6] were 2.6% (inactive) and -0.16% (inactive), respectively.
On to `COc1ccc(-n2c(SCC(N)=O)nc3sc4c(c3c2=O)CCN(C)C4)cc1`, for which the viability is 126% (inactive) in experiment [1]; 93.5% (inactive) in experiment [2]; 101% (inactive) in experiment [3]; 111% in experiment [4] (setting [7]); 101% in experiment [4] (setting [8]). Also, the differential viability (reversal) in experiment [4] (H69AR cells + 2 uM doxorubicin) was -9.52% (inactive). Besides, the inhibition is 6.16% (inactive) in experiment [5] and -1.94% (inactive) in experiment [6].
With `Cc1csc(NC(=O)c2cccs2)n1`, the viability in experiment [1] is 119% (inactive); in experiment [2] it was 93.9% (inactive); in experiment [3] it was 89.7% (inactive); in experiment [4] (setting [7]), 85.8%; in experiment [4] (setting [8]), 89.7%. Moreover, the differential viability (reversal) in experiment [4] (H69AR cells + 2 uM doxorubicin) was 3.83% (inactive). Besides, the inhibition in experiment [5] was -1.43% (inactive); in experiment [6], 1.48% (inactive).
As to `COCCCNCC(=O)Nc1ccc(OC(F)(F)F)cc1`, the viability was 102% (inactive) in experiment [1]; 113% (inactive) in experiment [2]; 98.5% (inactive) in experiment [3]; 85.5% in experiment [4] (setting [7]); 98.5% in experiment [4] (setting [8]). Besides, in experiment [4] (H69AR cells + 2 uM doxorubicin), the differential viability (reversal) was 13% (inactive). In addition, the figures for the inhibition in experiment [5] and in experiment [6] were -9.2% (inactive) and -5.82% (inactive), respectively.
For the molecule `Cc1nnc(SCc2cccc(Oc3ccccc3)c2)n1N`, the viability in experiment [1] was 74% (inactive); in experiment [2], 89.3% (inactive); in experiment [3] it was 99.6% (inactive); in experiment [4] (setting [7]), 94.4%; in experiment [4] (setting [8]), 99.6%. The differential viability (reversal) in experiment [4] (H69AR cells + 2 uM doxorubicin) was 5.25% (inactive). Also, the inhibition is -5.89% (inactive) in experiment [5] and 6.18% (inactive) in experiment [6].
Take `COc1cccc(C(=O)NC2=NCCS2)c1`: the viability is 109% (inactive) in experiment [1]; 100% (inactive) in experiment [2]; 96.7% (inactive) in experiment [3]; 84.6% in experiment [4] (setting [7]); 96.7% in experiment [4] (setting [8]). The differential viability (reversal) in experiment [4] (H69AR cells + 2 uM doxorubicin) is 12.1% (inactive). Also, the inhibition in experiment [5] is -4.11% (inactive); in experiment [6], 0.32% (inactive).
For `O=C(CCn1c(=O)oc2ccccc21)N1CCCCCC1`, the viability is 112% (inactive) in experiment [1]; 99% (inactive) in experiment [2]; 98.3% (inactive) in experiment [3]; 93.3% in experiment [4] (setting [7]); 98.3% in experiment [4] (setting [8]). Also, the differential viability (reversal) in experiment [4] (H69AR cells + 2 uM doxorubicin) was 5.09% (inactive). The inhibition was 0.95% (inactive) in experiment [5] and -1.64% (inactive) in experiment [6].
For `CCOC(=O)CSc1nnc(NCC(=O)OC(C)C)c(=O)[nH]1`, the viability in experiment [1] was 102% (inactive); in experiment [2], 93.9% (inactive); in experiment [3] it was 93.3% (inactive); in experiment [4] (setting [7]), 91.4%; in experiment [4] (setting [8]), 93.3%. Further, in experiment [4] (H69AR cells + 2 uM doxorubicin), the differential viability (reversal) is 1.93% (inactive). Besides, the inhibition in experiment [5] is -1.56% (inactive); in experiment [6], -3.61% (inactive).
Regarding `O=C(CCC1COc2ccccc2O1)NCC1COc2ccccc2O1` (configuration not stated), the viability in experiment [1] is 125% (inactive); in experiment [2], 103% (inactive); in experiment [3], 87.8% (inactive); in experiment [4] (setting [7]) it was 83.4%; in experiment [4] (setting [8]) it was 87.8%. Besides, the differential viability (reversal) in experiment [4] (H69AR cells + 2 uM doxorubicin) was 4.35% (inactive). Further, the figures for the inhibition in experiment [5] and in experiment [6] were -6.3% (inactive) and 4.68% (inactive), respectively.
Turning to `COc1ccccc1CNC(=O)Nc1cccs1`, the viability in experiment [1] is 126% (inactive); in experiment [2], 63.8% (inactive); in experiment [3], 72.1% (inactive); in experiment [4] (setting [7]), 66.5%; in experiment [4] (setting [8]), 72.1%. Further, the differential viability (reversal) in experiment [4] (H69AR cells + 2 uM doxorubicin) is 5.65% (inactive). Also, the inhibition was -0.78% (inactive) in experiment [5] and 4.1% (inactive) in experiment [6].
For the molecule `CN(CC(=O)Nc1cccnc1)S(=O)(=O)c1cc(Cl)ccc1Cl`, the viability in experiment [1] was 104% (inactive); in experiment [2], 105% (inactive); in experiment [3] it was 91.7% (inactive); in experiment [4] (setting [7]) it was 99.2%; in experiment [4] (setting [8]) it was 91.7%. In addition, in experiment [4] (H69AR cells + 2 uM doxorubicin), the differential viability (reversal) was -7.51% (inactive). In addition, the inhibition in experiment [5] was -0.14% (inactive); in experiment [6] it was 6.73% (inactive).
Turning to `COc1ccc(C(C)NC(=O)c2ccoc2C)cc1OC` (configuration not stated), the viability is 83% (inactive) in experiment [1]; 91.3% (inactive) in experiment [2]; 89.8% (inactive) in experiment [3]; 94.7% in experiment [4] (setting [7]); 89.8% in experiment [4] (setting [8]). For the same molecule, in experiment [4] (H69AR cells + 2 uM doxorubicin), the differential viability (reversal) was -4.93% (inactive). The inhibition in experiment [5] is -6.16% (inactive); in experiment [6], 1.82% (inactive).
Turning to `Cn1c(=O)[nH]c(=O)c2c1nc(Br)n2CCCSc1nc2ccccc2o1`, the viability in experiment [1] was 89% (inactive); in experiment [2], 36.2% (inactive); in experiment [3], 23.8% (active); in experiment [4] (setting [7]), 33.3%; in experiment [4] (setting [8]) it was 23.8%. The differential viability (reversal) in experiment [4] (H69AR cells + 2 uM doxorubicin) is -9.42% (inactive). Moreover, the inhibition was -4.13% (inactive) in experiment [5] and -4.55% (inactive) in experiment [6].
In the case of `COC(=O)C1=C(N)Oc2cc(C)n(Cc3ccncc3)c(=O)c2C1c1cccnc1` (configuration not stated), the viability is 113% (inactive) in experiment [1]; 86% (inactive) in experiment [2]; 88.4% (inactive) in experiment [3]; 84.6% in experiment [4] (setting [7]); 88.4% in experiment [4] (setting [8]). For the same molecule, in experiment [4] (H69AR cells + 2 uM doxorubicin), the differential viability (reversal) is 3.73% (inactive). Besides, the inhibition in experiment [5] was -7.4% (inactive); in experiment [6], 0.97% (inactive).
`O=C(Nc1nonc1NC(=O)C1CCCCC1)C1CCCCC1`: the viability in experiment [1] was 111% (inactive); in experiment [2] it was 84.7% (inactive); in experiment [3] it was 89.9% (inactive); in experiment [4] (setting [7]) it was 86.8%; in experiment [4] (setting [8]), 89.9%. Moreover, the differential viability (reversal) in experiment [4] (H69AR cells + 2 uM doxorubicin) is 3.04% (inactive). The inhibition in experiment [5] is -10% (inactive); in experiment [6] it was 1.94% (inactive).
On to `Cc1ccc(-c2nnc3c4ccccc4c(C)nn23)cc1S(=O)(=O)N1CCN(C)CC1`, for which the viability was 85% (inactive) in experiment [1]; 78.6% (inactive) in experiment [2]; 74% (inactive) in experiment [3]; 90.7% in experiment [4] (setting [7]); 74% in experiment [4] (setting [8]). Also, the differential viability (reversal) in experiment [4] (H69AR cells + 2 uM doxorubicin) is -16.7% (inactive). In addition, the results for the inhibition in experiment [5] and in experiment [6] were -5.2% (inactive) and 1.15% (inactive), respectively.
Turning to `CCCN(CCC)C(=O)C(CCC(=O)O)NC(=O)c1ccccc1` (configuration not stated), the viability in experiment [1] was 108% (inactive); in experiment [2] it was 94.9% (inactive); in experiment [3], 105% (inactive); in experiment [4] (setting [7]), 95.9%; in experiment [4] (setting [8]), 105%. The differential viability (reversal) in experiment [4] (H69AR cells + 2 uM doxorubicin) is 9.32% (inactive). The inhibition in experiment [5] is -5.32% (inactive); in experiment [6] it was 2.33% (inactive).

These data come from PubChem BioAssay.
